Methyltransferases – Primary Screen for Target Class Profiling of Small Molecule Inhibitors of Methyltransferases; calls only at 40 µM; actives 3.9% (n = 25,000); purified enzyme, MTase-Glo SAH luminescence; stronger effect = lower value; call rule not given here
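Each enzyme was assayed with SAM and its substrate. SAH formation detected by MTase-Glo luminescence; single-point 40 uM screen[…].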
* marks the source's active call; other numbers are inactive results; i = inactive; + = active, no number; ! = not active in a repeat. The full list was thinned out, with hits kept by preference. % is scaled to controls: 0 for no effect and ±100 for the full control effect.

SMILES	Methyltransferases
CC1(C(=O)NC2CCCCCC2)Cn2c(ccc2-c2ccccc2)C(=O)N1Cc1ccccc1 (stereo not given)	i
O=C(O)CCc1ccc(NCc2cccc3c2CCCN3CCOc2ccccc2)cc1F	+
Cc1nnc(C[C@@H]2C=C(c3ccc(Cl)cc3)c3ccccc3-n3c(C)nnc32)o1	+
C=CC[N+]1([C@H]2C[C@H]3[C@@H]4CC[C@H]5C[C@H](OC(C)=O)[C@@H](N6CCCCC6)C[C@]5(C)[C@H]4CC[C@]3(C)[C@H]2OC(=O)CC)CCCCC1	+
CCOc1ccc(CN2C(=O)c3cc4ccccc4n3CC2(C)C(=O)NCc2ccccc2)cc1OC (stereo not given)	i
Nc1nc(N)c(N=O)c(OCC2CCCCC2)n1	i
CCc1ccccc1N1C(=O)c2cc(-c3ccccc3)nn2CC1(C)C(=O)NCCCOC (stereo not given)	i
Cc1c(Cl)cccc1NC(=O)N1CCn2cccc2C1C(C)C (stereo not given)	i
CCOCCCN1C(=O)c2cc3c(OC)ccc(OC)c3n2CC1(C)C(=O)NC1CCCCCC1 (stereo not given)	i
CC1CCC(NC(=O)C2(C)Cn3c(cc4occc43)C(=O)N2Cc2cccc(Cl)c2)CC1 (stereo not given)	i
COc1cccc(CNC(=O)c2ccc3c(=O)nc4c(-c5cccc(C)c5)n[nH]n4c3c2)c1	i
COc1cc(N2CCC(N(C)C)CC2)ccc1Nc1ncc(Cl)c(Nc2ccccc2P(C)(C)=O)n1	+
CNC(=O)[C@@H]1C[C@H](n2cc(CNS(=O)(=O)c3cc(C)ccc3F)nn2)CN1	i
Cc1cc(C)cc(NC(=O)CSc2nnc3n(Cc4ccc(F)cc4)c(=O)c4ccccc4n23)c1	i
COc1ccccc1CNC(=O)C1(C)Cn2nc(-c3ccccc3)cc2C(=O)N1c1ccc(C)cc1Cl (stereo not given)	i
Cn1ncc2c(C(=O)NC3CCCCCC3)cc(C(C)(C)C)nc21	i
COc1ccc(-c2cc3n(n2)CC(C)(C(=O)NCc2ccccc2)N(c2ccc(F)cc2)C3=O)cc1 (stereo not given)	i
COc1ccccc1OCCNCC(O)CCOc1cccc2[nH]c3ccccc3c12 (stereo not given)	+
COc1ccc(CCN2C(=O)c3cc4oc(C)cc4n3CC2(C)C(=O)NC2CCCCC2)cc1OC (stereo not given)	+
O=C(CSc1nnc2n(CCc3ccccc3)c(=O)c3ccccc3n12)Nc1ccc2c(c1)OCO2	i
O=C(NCCCc1ccccc1)C1CCC(CNS(=O)(=O)c2cccc3nsnc23)CC1 (stereo not given)	i
O=C(Nc1ccc(F)cc1F)N1Cc2c(sc3c2CCCC3)-n2cccc2C1c1ccc(F)cc1 (stereo not given)	i
O=c1c(O)c(-c2ccc(O)c(O)c2)oc2cc(O)cc(O)c12	+!
C=Cc1ccc(CSc2nnc3n(CCC)c(=O)c4cc(Cl)ccc4n23)cc1	i
CSC(=O)OCC1=C[C@@H]2OC(=O)C3=CO[C@@H](O[C@@H]4O[C@H](CO)[C@@H](O)[C@H](O)[C@H]4O)[C@H]1[C@@H]32	+
SMILES	Methyltransferases
CN1C(=O)c2cc(C(=O)NCc3ccccn3)nn2CC1(C)C(=O)NCc1ccccc1 (stereo not given)	i
COc1cccc(CN2CC(Oc3ccccc3C(=O)NC3CC3)C2)c1	i
CN1C(=O)c2cc(C(=O)NCCCN3CCOCC3)nn2CC1(C)C(=O)NCc1ccc(F)cc1 (stereo not given)	i
CCCN1C(=O)c2ccc(-c3ccccc3)n2CC1(C)C(=O)NC1CCCCC1 (stereo not given)	i
COc1cc2c(cc1OC)CN(CCc1ccc(NC(=O)c3cccc4c(=O)c5cccc(OC)c5[nH]c34)cc1)CC2	+
COc1ccc(-c2cc3n(n2)CC(C)(C(=O)NCc2ccccc2)N(Cc2ccc(F)cc2)C3=O)cc1 (stereo not given)	i
COc1cccc(-c2ccc(C(=O)NCCNC(=O)c3ccccc3OC)cc2)c1	i
CCCn1c(=O)c2ccc(C(=O)NC(C)CC)cc2n2c(=O)n(CC(=O)c3ccc(F)cc3F)nc12 (stereo not given)	i
O=C(c1ccc(Nc2nn3c(=O)c4ccccc4nc3s2)cc1)N1CCN(C2CCCCC2)CC1	i
Cc1cccc(-c2nnn3c2nc(NCC2CCCO2)c2ccccc23)c1 (stereo not given)	i
Cc1ccc(CNC(=O)CSc2nnc3n(C)c(=O)c4ccc(C(=O)NC5CCCC5)cc4n23)cc1	i
CCOc1ccc(CN2C(=O)c3nc4ccccc4n3CC2(C)C(=O)NC2CCCCC2C)cc1 (stereo not given)	i
O=C1Nc2ccc(Cl)cc2[C@@](C#CC2CC2)(C(F)(F)F)O1	+!
COc1cc2ncnc(Nc3cc(Br)c(O)c(Br)c3)c2cc1OC	i
O=S1(=O)CCN(Cc2cc(NCC3CCOCC3)c3[nH]c(-c4ccccc4)cc3c2)CC1	+
CSc1ccc2c(c1)C(N1CCN(C)CC1)Cc1ccccc1S2 (stereo not given)	+
CC(C)CNC(=O)c1ccc2c(=O)n(C(C)C)c3nn(CC(=O)NC4CCCCC4)c(=O)n3c2c1	i
CCOc1ccccc1NC(=O)N1CCn2c(C)ccc2C1CC (stereo not given)	i
Cc1cccc(-c2nnn3c2nc(NC2CCCC2)c2ccccc23)c1	i
Cc1ccc(NS(=O)(=O)c2cc3[nH]c(=O)[nH]c3cc2C)cc1F	i
Cc1ccc(NS(=O)(=O)c2ccc3[nH]c4c(c3c2)CCCC4)c(Cl)c1	i
Cn1cc(-c2ccc3ncc(Cc4ccc5ncccc5c4)n3n2)cn1	i
CC1(C(=O)NC2CCCCCC2)Cn2c(ccc2-c2ccco2)C(=O)N1CCc1ccco1 (stereo not given)	i
c1cc2c(cc1OC1CCCCC1)c1c3n2CCNC3CCC1 (stereo not given)	i
O=S(=O)(c1ccccc1)c1nnn2c1nc(N1CCCCC1)c1ccccc12	i
SMILES	Methyltransferases
CCN(CC)C(=S)SSC(=S)N(CC)CC	+
COc1ccc2cc3n(c2c1)CC(C)(C(=O)NCC1CCCO1)N(Cc1ccc(Cl)cc1)C3=O (stereo not given)	i
Cc1ccc(CN2C(=O)c3ccc(-c4ccccc4)n3CC2(C)C(=O)NC2CCCCCCC2)cc1 (stereo not given)	i
C[C@@H]1CC[C@]2(C(=O)O[C@@H]3O[C@H](CO)[C@@H](O)[C@H](O)[C@H]3O)CC[C@]3(C)C(=CCC4[C@@]5(C)C[C@@H](O)[C@H](O)C(C)(C)C5CC[C@]43C)C2[C@]1(C)O (stereo not given in full)	i
CCc1nc(NC(=O)Cn2nc3c(cc2=O)CCCC3)sc1C	i
COc1ccc(-c2cc3n(n2)CC(C)(C(=O)NC2CCCCC2)N(Cc2cccnc2)C3=O)cc1 (stereo not given)	i
NCCCNc1ccc(Nc2nccc(Nc3cc(C4CC4)[nH]n3)n2)cc1	+
CCC1c2ccc(C)n2CCN1C(=O)Nc1ccc(F)c(Cl)c1 (stereo not given)	i
COc1ccccc1N1CCN(CCN(C(=O)c2ccc(F)cc2)c2ccccn2)CC1	i

Screening results from PubChem BioAssay.
